# Laboratory results: PubChem BioAssay AID743331 (Broad Institute, 2014)
# Active and inactive are the calls of the source.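 The calls were made as follows: active = falling cell viability signal whose fitted half-effect concentration is at most twice the highest valid tested dose; inconclusive = flat curve with 30 to 70 percent loss, or poor fit; inactive = the rest.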
# Assay: HepG2 viability loss, ATP readout – cell-based, plate reader, dry powder, set 8, cytotoxicity control, dose response (AID 743331)
# Details: CellTiter-Glo ATP luminescence, 72 h; series mostly up to 15 µM
row,Compound,outcome
1,Cc1csc(NC(=O)c2cc(S(=O)(=O)N(C)C)ccc2N2CCCC2)n1,inactive
2,CN(C)S(=O)(=O)c1ccc(N2CCCC2)c(C(=O)Nc2nccs2)c1,inactive
3,Cc1cnc(NC(=O)c2cc(S(=O)(=O)N(C)C)ccc2N(C)C)s1,inactive
